Source: PubChem BioAssay (National Center for Advancing Translational Sciences (NCATS))
Hits are enriched below; roughly 17% of the tested compounds scored in any of these assays.
TGFb SMAD3 inh: inhibitors of TGF-b signaling | Potency, µM (highest dose often 46.1 µM), for inactives: at the highest dose activity, negative = inhibition, actives largely listed as inhibitors | HepG2 CAGA-GFP TGF-b/SMAD3 reporter, GFP fluorescence, 18 h; TGF-beta stimulated, 500 pg/mL final | hit rate 1.2% among 410,000; also: % is scaled to controls: 0 for no effect and ±100 for the full control effect; nearly all actives have a fitted effect of over 65% in size
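Cell-based qHTS in HEPG2 carrying a CAGA-GFP Smad reporter; compounds added before 500 pg/mL final TGF-beta, 18 h incubation at 37 degrees C, GFP fluorescence quantified per cell by imaging cytometry.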
ATXN viability: viability counter-screen for ATXN expression inhibitors; S2 cells (HEK-293 line with an ATXN2-luciferase reporter) viability, CellTiter-Fluor protease fluorescence, 24 h; hit rate 0.49% among 400,000; Potency, µM (titrated, usually from 56.7 µM), actives largely listed as cytotoxic; also: nearly all actives have a fitted effect of over 40% in size
HepG2 tox: HepG2 cytotoxicity, counter-screen for TGF-b inhibitors. HepG2 CAGA-GFP viability, ATP luminescence, 18 h. Potency, µM (highest dose often 46.1 µM), for the others: top-dose activity change, negative = cytotoxicity, usual class: cytotoxic. hit rate 0.76% among 410,000
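CellTiter-Glo luminescence gave cytotoxicity after 18 hours at 37 degrees C. The cells were HepG2 CAGA-GFP in 1% FBS DMEM, stimulated with 500 pg/mL TGF-beta after compound addition. %Activity was normalised to no-cell wells (complete cell-killing) and DMSO (no toxicity), and curves were fitted and classified.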
DT40 TDP1 no CPT: qHTS for Inhibitors of human tyrosyl-DNA phosphodiesterase 1 (TDP1): qHTS in cells in absence of CPT; Potency, µM (top dose mostly 46.2 µM), without a hit: at the top dose activity change, negative = growth inhibition, actives largely listed as inhibitors; hit rate 15% among 420,000; DT40 Tdp1-/- hTDP1 cells, no CPT, ATP luminescence, 48 h; also: % is scaled to controls: 0 for no effect and ±100 for the full control effect; nearly all actives have a fitted effect of over 55% in size
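A cellular qHTS used chicken DT40 cells lacking endogenous Tdp1 but carrying stably transfected human TDP1. Compounds were applied without camptothecin, and cell growth kinetics were judged by ATP-dependent luminescence after ≥48 hr.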
ATXN2 expr inh: reduces ATXN2 reporter expression in HEK-293 cells; HEK-293 ATXN2-luciferase reporter, luminescence, 24 h; hit rate 0.72% among 360,000; Potency, µM (titrated, usually from 57 µM), without a hit: top-dose activity change, negative = inhibition, hits mostly inhibitors; also: % is scaled to controls: 0 for no effect and ±100 for the full control effect; nearly all actives have a fitted effect of over 55% in size
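ATXN2-luciferase reporter cells (luciferase flanked by upstream and downstream ATXN2 gene portions) were treated 24 h at 37 °C with compounds at up to 57 uM. SteadyGlo luminescence gave expression; GF-AFC fluorescence gave viability.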
TDP1 cell CPT: growth inhibition of DT40 Tdp1-/-;hTDP1 cells with camptothecin (screen for TDP1 inhibitors) | chicken DT40 Tdp1-/-;hTDP1 cells + 20 nM CPT, ATP luminescence, 48 h | Potency, µM (highest dose often 46.2 µM), for the others: top-dose activity change, negative = growth inhibition, usual class: inhibitors | hit rate 12% among 420,000; also: % is scaled to controls: 0 for no effect and ±100 for the full control effect; nearly all actives have a fitted effect of over 55% in size
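Cell growth measured by CellTiter-Glo luminescence after a minimum 48 h, 37 C compound exposure with 20 nM CPT in Tdp1-knockout DT40 cells stably expressing hTDP1, seeded 400/well; qHTS titration format.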
Active calls of the source: *; i = inactive; ? = inconclusive; / = not tested or not shown; [ ] = another dose, or the depositor's remark. Calls follow the shape of the dose curve; as a rule, active = well fitted curve in the direction sought with a large enough effect; inconclusive = small, poorly fitted or top-dose-only effect, or another doubt; inactive = no such curve, though single readings can be large; an effect the other way counts as inactive or inconclusive. Potency is read from the fitted curve at half-maximal effect.

SMILES	TGFb SMAD3 inh	ATXN viability	HepG2 tox	DT40 TDP1 no CPT	ATXN2 expr inh	TDP1 cell CPT
COc1ccc(C(=O)NCC(c2cccnc2)N2CCN(c3ccccc3OC)CC2)cc1OC (stereo unspecified)	-6%	i	-4%	?	-9%	21µM*
O=C(/C=C/Nc1ccc(Oc2ccccc2)cc1)c1ccco1	-17%	i	-58%	?	69%	?
CC1(C2CC2)NC(=O)N(CC(=O)N2CCN(c3ccccc3)CC2)C1=O (stereo unspecified)	-1%	i	-20%	15%	4%	-2%
C/C(=N\NC(=O)Cn1c(C)nc2ccccc21)c1cccs1	-3%	i	-4%	21µM*	-15%	15µM*
Cc1ccc(NC(=S)N/N=C/c2c(Cl)cccc2Cl)c(C)c1	-28%	?	4%	1.5µM*	44%	1.3µM*
Cc1ccccc1CN1C(=O)c2ccccc2Sc2ccc(C(=O)NC3CCCCC3)cc21	0%	/	1%	16µM*	/	15µM*
CN1C(=O)C(Cc2cnc[nH]2)NC1=S (stereo unspecified)	0%	?	-18%	-14%	/	21%
Cc1ccc(CNC(=O)C2CCCN2C(=O)Nc2cccc(Cl)c2)cc1 (stereo unspecified)	?	?	-23%	4%	3%	-9%
COc1ccccc1NC(=S)N1CC(C)(C)C1=O	2%	i	5µM*	1%	5%	-3%
Cc1cc(Cl)ccc1OCCCC(=O)NCCc1nnc2ccccn12	1%	i	-1%	-5%	-10%	0%
O=C1NC[C@@H](CCCCN2C[C@H](Cc3ccc(O)cc3)N(CCc3ccccc3)C(=O)C2=O)N(CC2CCCCC2)C1=O	/	i	/	1%	5%	-1%
CCCn1c(SC(C(=O)Nc2cc(C)ccc2OC)c2ccccc2)nc2ccccc2c1=O (stereo unspecified)	6%	i	11%	15µM*	3%	18µM*
Cn1c(N)c(C(=O)COC(=O)c2ccc(Br)o2)c(=O)n(C)c1=O	-2%	i	-12%	2%	1%	0%
N#Cc1c2n(c3c(=O)n(Cc4ccccc4Cl)cnc13)CCCCC2	0%	i	-2%	?	2%	18µM*
Cc1ccn2c(NC(=O)c3ccccc3)c(-c3ccccc3)nc2c1	12%	i	10%	4%	-3%	20%
Nc1ccc2c(c1)Cc1cc(N)c(Cl)cc1-2	-25%	i	-11%	-6%	27%	3%
CCN1CCOC(=O)C1CC(=O)Nc1cc(Cl)ccc1OC (stereo unspecified)	?	i	-3%	2.6µM*	3%	4.6µM*
CC(Sc1nnc(-c2ccncc2)n1C)C(=O)Nc1nccs1 (stereo unspecified)	14%	i	-4%	2%	-7%	0%
Cc1cccc(NC(=O)Cn2nnc3ccccc32)c1	-6%	i	0%	-26%	-2%[11.3 µM]	0%
CCOC(=O)[C@]12CCCC=C1N(Cc1ccccc1)C(=O)[C@H](CC(=O)N1CCN(C(=O)C3CC3)CC1)C2	/	/	/	10%	/	2%
CCCc1[nH]n(-c2ccc([N+](=O)[O-])cc2)c(=O)c1C=NCCc1c[nH]c2ccccc12	4%	i	-8%	?	-15%	?
COc1cc(CNCc2cc3ccc(F)cc3nc2N2CCOCC2)cc(OC)c1OC	/	i	/	-23%	/	-10%[9.04 µM]
